Compounds without any hit were thinned out: in the full panel of roughly 79,000, 15% have a hit. The source made the active and inactive calls. No stated cut-off is given here; in the data, active means growth inhibition above about 70%; inactive means the rest.
Experiment: NCI Yeast Anticancer Drug Screen. Data for the cln2 rad14 strain (AID 165);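 further: 0% = growth equal to vehicle treated cultures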
Settings: S. cerevisiae cln2 rad14 strain, at 50.0 µM, stronger effect = higher value
In short: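 Growth inhibition, relative to vehicle-treated controls, is the read-out. The test organism is a yeast strain with defined genetic alterations, cln2 rad14.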

Which growth inhibition does the source give for O=C(N/N=C/C=C/c1ccccc1)NNC(=O)c1cc([N+](=O)[O-])cc([N+](=O)[O-])c1 here?
Its growth inhibition is 13.8% (inactive).

With N#CC(=C1C=CC(=NOC(=O)c2ccccc2)C=C1)c1ccccc1 as the molecule, how does the growth inhibition read?
Its growth inhibition is -5.75% (inactive).

Which growth inhibition does the source give for CC(=O)C(CCCCCCCCCCC(C(C)=O)C(C)=O)C(C)=O here?
The growth inhibition was -38.6% (inactive).

With CN(C)CCCN1CCC2(CCC(C(C)(C)C)CC2)CC1 as the molecule, how does the growth inhibition read?
The growth inhibition was -19.1% (inactive).

With O=S(=O)(O)Cc1cccc2ccccc12 as the molecule, how does the growth inhibition read?
The growth inhibition was -17.6% (inactive).

With CC(=O)C1CC(CCC2([N+](=O)[O-])CCC(C)(O)C(C(C)=O)C2)([N+](=O)[O-])CCC1(C)O (stereo not given) as the molecule, how does the growth inhibition read?
The growth inhibition was 2.6% (inactive).

With CCC1CN1C(=O)c1cc(C(=O)N2CC2CC)cc(C(=O)N2CC2CC)c1 (stereo not given) as the molecule, how does the growth inhibition read?
The growth inhibition was 24.3% (inactive).

With CN(C)CCNCCN as the molecule, how does the growth inhibition read?
Its growth inhibition is -1.55% (inactive).

Which growth inhibition does the source give for C[CH2][Sn]([CH2]C)([N](c1ccccn1)c1ccccn1)[N](c1ccccn1)c1ccccn1 here?
Its growth inhibition is 4.3% (inactive).

For Brc1ccc(/C=C/c2ccnnc2)cc1, which growth inhibition is on record?
The growth inhibition was 25.5% (inactive).

Which growth inhibition does the source give for C1OC2OC3OCOC3C2O1 (stereo not given) here?
Its growth inhibition is -58.2% (inactive).

For C/C(O)=C(/C=NC(=S)c1ccncc1)C(=O)Nc1ccccc1, which growth inhibition is on record?
Its growth inhibition is -26.5% (inactive).

With O=C(O)CCNC(=O)c1ccccc1O as the molecule, how does the growth inhibition read?
Its growth inhibition is -53.8% (inactive).

For [N-]=[N+]=Nc1cc(=O)n(-c2ccccc2)c2ccccc12, which growth inhibition is on record?
The growth inhibition was -2.8% (inactive).

Which growth inhibition does the source give for CC(=O)Nc1ccc2c(c1)Cc1cccc(O)c1-2 here?
Its growth inhibition is -29.9% (inactive).

For Cc1ccc(S(=O)(=O)[N-]C2C(=O)c3ccccc3C(=O)C2[n+]2cccc(C(N)=O)c2)cc1 (stereo not given), which growth inhibition is on record?
Its growth inhibition is 4.55% (inactive).

For O=C(CC(C(=O)c1ccc(F)cc1)c1ccsc1)c1cccs1 (stereo not given), which growth inhibition is on record?
Its growth inhibition is 16.5% (inactive).

Which growth inhibition does the source give for CCOCCOCCOC(=O)C(C)O (stereo not given) here?
The growth inhibition was 6.55% (inactive).

With CNC(=O)CCCCC(=O)NC as the molecule, how does the growth inhibition read?
The growth inhibition was 6.15% (inactive).

For C#CCN(N=O)C(=O)NC(CCCCNC(=O)OCc1ccccc1)C(=O)OCc1ccccc1 (stereo not given), which growth inhibition is on record?
Its growth inhibition is -2.35% (inactive).

For O=S(=O)(SSS(=O)(=O)c1ccc(Cl)c(Cl)c1)c1ccc(Cl)c(Cl)c1, which growth inhibition is on record?
Its growth inhibition is -3.45% (inactive).

Which growth inhibition does the source give for O=C(O)C(c1ccc(-c2ccccc2)cc1)C1CCCCC1 (stereo not given) here?
The growth inhibition was 3.35% (inactive).

For CC(=O)OC(Cn1cncn1)(Cn1cncn1)c1ccc(Cl)cc1Cl, which growth inhibition is on record?
Its growth inhibition is 46.8% (inactive).

Which growth inhibition does the source give for CCO/C(O)=c1/s/c(=C2/SC(=S)N(c3ccc(C)cc3)C2=O)n(-c2ccccc2)c1=N here?
The growth inhibition was -55.5% (inactive).

With O=C(N/N=C1\C(=O)N(c2nccs2)C(=O)C(=O)C1c1nc2ccccc2s1)c1ccccc1O (stereo not given) as the molecule, how does the growth inhibition read?
The growth inhibition was 30.1% (inactive).

For CCNC(=O)CCN(C(=O)O)S(=O)(=O)c1ccc(NC(=O)c2ccccc2)cc1, which growth inhibition is on record?
Its growth inhibition is 0.25% (inactive).

With C[C@]1(CO)[C@H]2CC[C@@]34C=C[C@@](CO)(CC[C@H]3[C@]2(C)CC[C@H]1O)C4 as the molecule, how does the growth inhibition read?
The growth inhibition was 6.4% (inactive).

With NC(N)=N/N=C/c1c(-c2ccc(Cl)cc2)nc2n1CCS2 as the molecule, how does the growth inhibition read?
The growth inhibition was -10.9% (inactive).

Which growth inhibition does the source give for O=C(Nc1ccc(Cl)cc1)/C(Cc1cccc[n+]1[O-])=N\Nc1ccc([N+](=O)[O-])cc1[N+](=O)[O-] here?
Its growth inhibition is -7.15% (inactive).

With CNC(=O)c1ccccc1CC(O)c1ccccc1 (stereo not given) as the molecule, how does the growth inhibition read?
Its growth inhibition is 6.75% (inactive).

Which growth inhibition does the source give for C=C(C)/C=N/NS(=O)(=O)c1ccc(C)cc1 here?
The growth inhibition was -26.1% (inactive).

For CCOC(=O)Nc1nc(-c2ccc(Br)cc2)cs1, which growth inhibition is on record?
Its growth inhibition is -37.6% (inactive).

Which growth inhibition does the source give for C=C1C(=O)O[C@@H]2C[C@]3(C)[C@@H](C[C@H]12)[C@](C)(O)CC[C@@H]3O here?
The growth inhibition was -37.5% (inactive).

With CN(C)c1ccc(/C=C(\NC(=O)c2ccccc2)C(=O)NC(CC(=O)O)C(=O)O)cc1 (stereo not given) as the molecule, how does the growth inhibition read?
Its growth inhibition is 7% (inactive).

Which growth inhibition does the source give for NCc1c(C(N)=O)ncn1Cc1ccccc1 here?
The growth inhibition was -4.15% (inactive).

Which growth inhibition does the source give for COC1OC(CO)C(O)C(O)C1Br (stereo not given) here?
Its growth inhibition is 31.7% (inactive).

With CCOC(=O)c1ccc(CSc2ccc(N)cc2)c([N+](=O)[O-])c1 as the molecule, how does the growth inhibition read?
Its growth inhibition is 11.4% (inactive).

With O=CCCC1CCCCC1 as the molecule, how does the growth inhibition read?
Its growth inhibition is -17.4% (inactive).

With Br/C=C\Br as the molecule, how does the growth inhibition read?
The growth inhibition was 28.6% (inactive).

With Nc1cccc(C(F)(F)F)c1[N+](=O)[O-] as the molecule, how does the growth inhibition read?
Its growth inhibition is -23.4% (inactive).

Experiment: NCI Yeast Anticancer Drug Screen. Data for the bub3 strain (AID 167)
Settings: S. cerevisiae bub3 mutant strain, at 50.0 µM, stronger effect = higher value
In short: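 Readout: yeast growth inhibition, expressed relative to vehicle-only wells. The test organism is a mutant strain from a panel with lesions in DNA repair or checkpoint genes.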

For O=C(N/N=C/C=C/c1ccccc1)NNC(=O)c1cc([N+](=O)[O-])cc([N+](=O)[O-])c1, which growth inhibition is on record?
Its growth inhibition is 2.65% (inactive).

Which growth inhibition does the source give for N#CC(=C1C=CC(=NOC(=O)c2ccccc2)C=C1)c1ccccc1 here?
The growth inhibition was -2.7% (inactive).

For CC(=O)C(CCCCCCCCCCC(C(C)=O)C(C)=O)C(C)=O, which growth inhibition is on record?
Its growth inhibition is -6% (inactive).

For CN(C)CCCN1CCC2(CCC(C(C)(C)C)CC2)CC1, which growth inhibition is on record?
The growth inhibition was -31.2% (inactive).

Which growth inhibition does the source give for O=S(=O)(O)Cc1cccc2ccccc12 here?
Its growth inhibition is -2.65% (inactive).

Which growth inhibition does the source give for CC(=O)C1CC(CCC2([N+](=O)[O-])CCC(C)(O)C(C(C)=O)C2)([N+](=O)[O-])CCC1(C)O (stereo not given) here?
The growth inhibition was 12.3% (inactive).

For CCC1CN1C(=O)c1cc(C(=O)N2CC2CC)cc(C(=O)N2CC2CC)c1 (stereo not given), which growth inhibition is on record?
The growth inhibition was -5.75% (inactive).

For CN(C)CCNCCN, which growth inhibition is on record?
Its growth inhibition is -9.75% (inactive).

For C[CH2][Sn]([CH2]C)([N](c1ccccn1)c1ccccn1)[N](c1ccccn1)c1ccccn1, which growth inhibition is on record?
The growth inhibition was -0.6% (inactive).

For Brc1ccc(/C=C/c2ccnnc2)cc1, which growth inhibition is on record?
Its growth inhibition is 47.7% (inactive).

Which growth inhibition does the source give for C1OC2OC3OCOC3C2O1 (stereo not given) here?
The growth inhibition was 17% (inactive).

With C/C(O)=C(/C=NC(=S)c1ccncc1)C(=O)Nc1ccccc1 as the molecule, how does the growth inhibition read?
The growth inhibition was -45.1% (inactive).

Which growth inhibition does the source give for O=C(O)CCNC(=O)c1ccccc1O here?
Its growth inhibition is -18.1% (inactive).

With [N-]=[N+]=Nc1cc(=O)n(-c2ccccc2)c2ccccc12 as the molecule, how does the growth inhibition read?
The growth inhibition was -3.75% (inactive).

Which growth inhibition does the source give for CC(=O)Nc1ccc2c(c1)Cc1cccc(O)c1-2 here?
The growth inhibition was 1.75% (inactive).

Which growth inhibition does the source give for Cc1ccc(S(=O)(=O)[N-]C2C(=O)c3ccccc3C(=O)C2[n+]2cccc(C(N)=O)c2)cc1 (stereo not given) here?
The growth inhibition was 8.8% (inactive).

With O=C(CC(C(=O)c1ccc(F)cc1)c1ccsc1)c1cccs1 (stereo not given) as the molecule, how does the growth inhibition read?
Its growth inhibition is 8.5% (inactive).

With CCOCCOCCOC(=O)C(C)O (stereo not given) as the molecule, how does the growth inhibition read?
Its growth inhibition is -18.6% (inactive).

For CNC(=O)CCCCC(=O)NC, which growth inhibition is on record?
The growth inhibition was -10.8% (inactive).

For C#CCN(N=O)C(=O)NC(CCCCNC(=O)OCc1ccccc1)C(=O)OCc1ccccc1 (stereo not given), which growth inhibition is on record?
The growth inhibition was 14.2% (inactive).

With O=S(=O)(SSS(=O)(=O)c1ccc(Cl)c(Cl)c1)c1ccc(Cl)c(Cl)c1 as the molecule, how does the growth inhibition read?
The growth inhibition was 3.65% (inactive).

Which growth inhibition does the source give for O=C(O)C(c1ccc(-c2ccccc2)cc1)C1CCCCC1 (stereo not given) here?
The growth inhibition was 45% (inactive).

For CC(=O)OC(Cn1cncn1)(Cn1cncn1)c1ccc(Cl)cc1Cl, which growth inhibition is on record?
The growth inhibition was 39.8% (inactive).

With CCO/C(O)=c1/s/c(=C2/SC(=S)N(c3ccc(C)cc3)C2=O)n(-c2ccccc2)c1=N as the molecule, how does the growth inhibition read?
The growth inhibition was -21.4% (inactive).

For O=C(N/N=C1\C(=O)N(c2nccs2)C(=O)C(=O)C1c1nc2ccccc2s1)c1ccccc1O (stereo not given), which growth inhibition is on record?
Its growth inhibition is 4.5% (inactive).

For CCNC(=O)CCN(C(=O)O)S(=O)(=O)c1ccc(NC(=O)c2ccccc2)cc1, which growth inhibition is on record?
Its growth inhibition is -8.7% (inactive).

With C[C@]1(CO)[C@H]2CC[C@@]34C=C[C@@](CO)(CC[C@H]3[C@]2(C)CC[C@H]1O)C4 as the molecule, how does the growth inhibition read?
The growth inhibition was 11.7% (inactive).

With NC(N)=N/N=C/c1c(-c2ccc(Cl)cc2)nc2n1CCS2 as the molecule, how does the growth inhibition read?
Its growth inhibition is -5.05% (inactive).

With O=C(Nc1ccc(Cl)cc1)/C(Cc1cccc[n+]1[O-])=N\Nc1ccc([N+](=O)[O-])cc1[N+](=O)[O-] as the molecule, how does the growth inhibition read?
Its growth inhibition is -26.6% (inactive).

Which growth inhibition does the source give for CNC(=O)c1ccccc1CC(O)c1ccccc1 (stereo not given) here?
The growth inhibition was 0.9% (inactive).

With C=C(C)/C=N/NS(=O)(=O)c1ccc(C)cc1 as the molecule, how does the growth inhibition read?
The growth inhibition was -18.1% (inactive).

For CCOC(=O)Nc1nc(-c2ccc(Br)cc2)cs1, which growth inhibition is on record?
Its growth inhibition is 14.1% (inactive).

For C=C1C(=O)O[C@@H]2C[C@]3(C)[C@@H](C[C@H]12)[C@](C)(O)CC[C@@H]3O, which growth inhibition is on record?
The growth inhibition was 7.5% (inactive).

Which growth inhibition does the source give for CN(C)c1ccc(/C=C(\NC(=O)c2ccccc2)C(=O)NC(CC(=O)O)C(=O)O)cc1 (stereo not given) here?
The growth inhibition was -0.25% (inactive).

For NCc1c(C(N)=O)ncn1Cc1ccccc1, which growth inhibition is on record?
The growth inhibition was 7.4% (inactive).

For COC1OC(CO)C(O)C(O)C1Br (stereo not given), which growth inhibition is on record?
The growth inhibition was 23.8% (inactive).

Which growth inhibition does the source give for CCOC(=O)c1ccc(CSc2ccc(N)cc2)c([N+](=O)[O-])c1 here?
Its growth inhibition is 2.3% (inactive).

With O=CCCC1CCCCC1 as the molecule, how does the growth inhibition read?
The growth inhibition was 13.1% (inactive).

With Br/C=C\Br as the molecule, how does the growth inhibition read?
The growth inhibition was -12.8% (inactive).

With Nc1cccc(C(F)(F)F)c1[N+](=O)[O-] as the molecule, how does the growth inhibition read?
The growth inhibition was -25.9% (inactive).

— PubChem BioAssay (NCI)
